Counter-ions that a name gives are not always drawn.
Key:
Assay in all cases: thermal shift delta Tm vs DMSO control; higher = stronger stabilization (binding)
Conditions in all cases: 12.5 µM; protein concentration 2 µM
[1] = tested on: LOC_OS01G01410-cb001
Procedure, shortened: (§1)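 Purified, E. coli-expressed rice kinase domain constructs were tested by differential scanning fluorimetry in 96-well plates: 19.5 μl of 2 μM kinase in 100 mM potassium phosphate pH 7.5, 150 mM NaCl, 10% glycerol, 5 × SYPRO Orange, plus compound in DMSO. Fluorescence was read from 25°C to 95°C at 0.05°C/s. Melting temperatures came from Boltzmann fits, and the shift is the triplicate mean relative to protein with DMSO alone.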

[2] = tested on: LOC_OS01G02750-cb003
Procedure, shortened: as §1

[3] = tested on: LOC_OS01G10900-cb004
Procedure, shortened: as §1

[4] = tested on: LOC_OS01G13800-cb001
Procedure, shortened: as §1

[5] = tested on: LOC_OS01G14860-cb001
Procedure, shortened: as §1

[6] = tested on: LOC_OS01G21960-cb002
Procedure, shortened: as §1

[7] = tested on: LOC_OS01G39600-cb002
Procedure, shortened: as §1

[8] = tested on: LOC_OS01G48390-cb002
Procedure, shortened: as §1

[9] = tested on: LOC_OS01G51400-cb002
Procedure, shortened: as §1

[10] = tested on: T1, LOC_OS01G52050-cb004
T1 sequence (whole entry): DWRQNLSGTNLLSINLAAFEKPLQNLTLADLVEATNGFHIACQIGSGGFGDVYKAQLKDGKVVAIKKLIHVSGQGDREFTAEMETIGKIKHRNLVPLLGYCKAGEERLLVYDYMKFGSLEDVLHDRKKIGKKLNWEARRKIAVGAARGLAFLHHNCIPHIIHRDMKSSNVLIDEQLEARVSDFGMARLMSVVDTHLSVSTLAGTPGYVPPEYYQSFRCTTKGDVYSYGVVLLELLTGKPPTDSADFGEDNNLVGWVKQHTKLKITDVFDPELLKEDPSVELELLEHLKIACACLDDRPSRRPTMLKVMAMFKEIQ
Procedure, shortened: as §1

SMILES | thermal shift delta Tm [1] | thermal shift delta Tm [2] | thermal shift delta Tm [3] | thermal shift delta Tm [4] | thermal shift delta Tm [5] | thermal shift delta Tm [6] | thermal shift delta Tm [7] | thermal shift delta Tm [8] | thermal shift delta Tm [9] | thermal shift delta Tm [10]
CCNc1nc(Nc2cc(F)c(C(=O)N3CCOCC3)cc2OC)ncc1C(F)(F)F | 0.11 °C | 0.63 °C | 0.25 °C | 0.11 °C | 1.18 °C | 0.79 °C | 0.15 °C | 0.72 °C | 0.2 °C | -0.2 °C
COc1nccnc1NS(=O)(=O)c1ccc(NC(=O)/C=C/c2ccc([N+](=O)[O-])s2)cc1 [Necrosulfonamide] | 1.29 °C | 0.21 °C | 2.42 °C | 1.27 °C | 0.78 °C | 0.24 °C | -1.55 °C | 0.84 °C | -0.04 °C | 0.81 °C
C[C@@H]1CN(C(=O)c2ccc(NC(=O)c3cc(O[C@H](C)c4c(Cl)ccc(F)c4Cl)c(N)nn3)cc2)C[C@H](C)N1 [Ensartinib (X-396)] | 2.83 °C | 1.44 °C | 2.67 °C | -0.39 °C | 0.08 °C | 0.04 °C | 0.4 °C | 5.02 °C | -0.19 °C | 3.28 °C
COc1ncc(-c2cc(-c3ncc(CN4C[C@@H](C)O[C@@H](C)C4)o3)c3cn[nH]c3c2)cc1NS(C)(=O)=O | 0.55 °C | 3.05 °C | -0.41 °C | -0.09 °C | -0.11 °C | 0.43 °C | 0.15 °C | 0.01 °C | 0.34 °C | -0.19 °C
CNc1nc(-c2ccc3c(N)n[nH]c3c2)cc(N2C[C@@H](C(=O)NC3CCCCC3)CC[C@H]2C)n1 | -0.44 °C | 0.32 °C | 0.09 °C | 0.25 °C | 0.55 °C | 1.02 °C | -5.84 °C | 0.39 °C | 0.44 °C | 0.02 °C
C[C@H](Nc1ncnc2nc[nH]c12)c1cc2cccc(Cl)c2c(=O)n1-c1ccccc1 [Duvelisib (IPI-145, INK1197)] | -0.46 °C | 0.34 °C | 0.09 °C | -0.35 °C | 0.37 °C | 0.25 °C | -0.51 °C | 1.02 °C | 0.38 °C | 0.47 °C
CNC(=O)c1cc(Oc2ccc(NC(=O)Nc3cc(C(C)(C)C)nn3-c3ccc4ncccc4c3)c(F)c2)ccn1 [Rebastinib (DCC-2036)] | 1.21 °C | 0.84 °C | 0.98 °C | 0.38 °C | 7.66 °C | 1.31 °C | 0.57 °C | 1.3 °C | 0.47 °C | 1.95 °C
Cc1nc(NC(=O)N2CCC[C@H]2C(N)=O)sc1-c1ccnc(C(C)(C)C(F)(F)F)c1 [Alpelisib (BYL719)] | 0.28 °C | 1.42 °C | 3.68 °C | -0.51 °C | -0.19 °C | 0.02 °C | -0.17 °C | 0.54 °C | 0.42 °C | 0.12 °C
Cn1c(=O)c(Oc2ccc(F)cc2F)cc2cnc(NC(CCO)CCO)nc21 | 0.37 °C | 0.46 °C | 1.21 °C | 0.21 °C | 0.44 °C | 0.89 °C | 0.22 °C | -0.01 °C | -0.14 °C | 0.02 °C
C#Cc1cccc(Nc2ncnc3cc(OCCOC)c(OCCO)cc23)c1 | 1.63 °C | 0.85 °C | 1.08 °C | 0.74 °C | 0.28 °C | 0.99 °C | 2.63 °C | 2.12 °C | 0.19 °C | 1.63 °C
C[C@@H](N)c1ccc(C(=O)Nc2ccnc3[nH]ccc23)cc1 | 0.24 °C | 1.16 °C | 0.32 °C | 0.63 °C | 1.44 °C | 1.78 °C | 0.74 °C | 0.45 °C | 0.27 °C | 1.35 °C
CCS(=O)(=O)N1CCN(c2ccc(Nc3ncc(C(N)=O)c(NC4CC4)n3)cc2)CC1 | 5.29 °C | 1.8 °C | 1.08 °C | 0.55 °C | 3.61 °C | 2.53 °C | 4.63 °C | 1.17 °C | 1.11 °C | 5.37 °C
Nc1cccc(-c2cc3c(Oc4cccc(O)c4)ncnc3[nH]2)c1 | 2.64 °C | 1.81 °C | 1.53 °C | 0.59 °C | 4.88 °C | 1.92 °C | 3.68 °C | 2.32 °C | 0.45 °C | 2.13 °C
C=CC(=O)Nc1ccc2ncnc(Nc3cccc(Br)c3)c2c1 | 0.7 °C | -0.16 °C | -0.13 °C | -0.18 °C | 0.1 °C | 0.15 °C | -12.2 °C | 0.59 °C | 0.29 °C | 0 °C
Cc1ccc2nc(NCCN)c3ncc(C)n3c2c1 | 0.42 °C | 0.41 °C | 1.16 °C | 0.4 °C | 0.19 °C | 0.57 °C | -0.24 °C | 1.79 °C | 0.09 °C | 0.5 °C
CCCCNc1ncc2c(-c3ccc(CN4CCN(C)CC4)cc3)cn([C@H]3CC[C@H](O)CC3)c2n1 | 5.57 °C | 6.91 °C | 0.53 °C | -0.91 °C | 2.44 °C | 2.55 °C | 7.19 °C | 3.3 °C | 0.81 °C | 9.81 °C
Cc1cc(Nc2cc(CN3CCOCC3)c3nc(C)c(Cc4ccc(Cl)cc4F)n3n2)n[nH]1 | 2.97 °C | 3.19 °C | 1.89 °C | -0.62 °C | 7.26 °C | 2.02 °C | 2.41 °C | 5.72 °C | -0.5 °C | 1.05 °C
C[C@@H](N)[C@H]1CC[C@H](C(=O)Nc2ccncc2)CC1 | 1.02 °C | 0.15 °C | 0.1 °C | 0.65 °C | 0.11 °C | 0.84 °C | 0.45 °C | 0.65 °C | 0.29 °C | -0.08 °C
O=C1NC(=O)C(=Cc2ccc(-c3ccc(F)cc3)o2)S1 (stereo in doubt) | 0.61 °C | 1.08 °C | 0.58 °C | 0.53 °C | 0.85 °C | 1.54 °C | 0.11 °C | 0.58 °C | 0.18 °C | 0.58 °C
O=C(Nc1cccc(Cl)c1)Nc1ncc(CCNc2ncnc3ccsc23)s1 [SNS-314 Mesylate] | 3.62 °C | 3.42 °C | 2.72 °C | 0.91 °C | 2.61 °C | 2.26 °C | 2.71 °C | 1.79 °C | 0.41 °C | 4.19 °C
